The structures appear in SMILES notation. Records with an inconclusive call do not appear. Entries that show only a call come without a potency. More than one record can exist for a structure, and the calls need not agree. Active and inactive are the calls of the source. The call rests on the fitted dose curve.
Potency means the concentration at half of the fitted maximal effect.

Acetylcholinesterase (Homo sapiens), sequence (P22303 whole entry, looked up): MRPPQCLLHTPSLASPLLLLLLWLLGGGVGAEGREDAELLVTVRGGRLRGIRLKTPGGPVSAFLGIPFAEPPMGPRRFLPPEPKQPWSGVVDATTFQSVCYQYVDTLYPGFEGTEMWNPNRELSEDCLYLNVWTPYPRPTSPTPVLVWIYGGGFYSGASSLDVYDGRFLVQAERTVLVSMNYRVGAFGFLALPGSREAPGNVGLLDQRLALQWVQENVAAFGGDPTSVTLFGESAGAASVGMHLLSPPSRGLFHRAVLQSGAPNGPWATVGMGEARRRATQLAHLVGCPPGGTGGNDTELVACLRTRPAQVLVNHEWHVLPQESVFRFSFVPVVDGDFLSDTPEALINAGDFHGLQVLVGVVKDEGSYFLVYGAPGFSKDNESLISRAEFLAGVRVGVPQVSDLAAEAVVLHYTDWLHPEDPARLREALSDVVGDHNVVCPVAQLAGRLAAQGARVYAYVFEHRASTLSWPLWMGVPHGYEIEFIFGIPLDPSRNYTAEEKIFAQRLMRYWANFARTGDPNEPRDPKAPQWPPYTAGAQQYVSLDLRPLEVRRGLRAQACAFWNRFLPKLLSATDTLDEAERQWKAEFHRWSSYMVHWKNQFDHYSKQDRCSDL

This assay concerns the target Acetylcholinesterase (Homo sapiens) (UniProt P22303). The assay can be described thus: Acetylcholinesterase (AChE) small molecule antagonists: colormetric cell-based qHTS assay (AID 1347395). Further: nearly all actives have a fitted effect of over 30% in size. Conditions: SH-SY5Y cells AChE activity, colorimetric (Ellman); series mostly up to 115 µM. The gist of the method: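 In this cell-based qHTS, attached SH-SY5Y cells were treated with test chemicals for 30 min, after which acetylthiocholine hydrolysis was followed by DTNB colour development over 90 min at 37 C.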
Regarding `CC(CO)(CO)CO`, the Potency result was “inactive”.
The same measure, in the same setting: the result for `COc1ccc(N)c(C)c1` reads “inactive”; that for `CC(C)C(=O)Nc1cccc(C(F)(F)F)c1`, “inactive”; that for `CC(=O)Oc1cccc(O)c1`, “inactive”.
Same read-out and setting: the result for `C=C(C)C(=O)OCCC[Si](OC)(OC)OC` reads “inactive”.
Still for that read-out and setting: the result for `CCC(C(=O)NC(=O)NC(C)=O)c1ccccc1` (stereo not given) reads “inactive”; that for `Cn1ccnc1`, “inactive”.
On to `O=C1c2cccc(O)c2C(=O)c2c(O)cccc21`, for which the Potency result was “inactive”.
Still for that read-out and setting: the result for `C[C@@H](NCCCc1cccc(C(F)(F)F)c1)c1cccc2ccccc12` reads “inactive”; that for `Cc1cccc(Nc2ccncc2S(=O)(=O)NC(=O)NC(C)C)c1`, “inactive”; that for `CCn1cc(C(=O)O)c(=O)c2cc(F)c(N3CCNCC3)nc21`, “inactive”.
As for `OC1(c2ccc(Cl)c(C(F)(F)F)c2)CCN(CCCC(c2ccc(F)cc2)c2ccc(F)cc2)CC1`, the Potency entry is “inactive”.
Still for that read-out and setting: the result for `CSc1ccc(Cl)cc1` reads “inactive”; that for `O=C(c1cc(O)c(O)c(O)c1)c1ccc(O)c(O)c1O`, “inactive”; that for `CCCCOC(=O)COc1ccc(Cl)cc1Cl`, “inactive”.
With `CCCCCCCCCCOC(=O)c1ccccc1C(=O)OCCCCCCCC`, the Potency result is “inactive”.
Still for that read-out and setting: the result for `Cc1cccc(C)c1NC(=O)CN1CCCC1` reads “inactive”; that for `C=C[C@H]1CN2CC[C@H]1C[C@@H]2[C@@H](O)c1ccnc2ccc(OC)cc12`, “inactive”.
Same read-out and setting: the result for `Cc1c(O)cccc1O` reads “inactive”.
Still for that read-out and setting: for `CCCOCCOCCOCCO` the value was “inactive”; for `C=CC(C)(CCC=C(C)C)OC(=O)/C=C/c1ccccc1` (stereo not given), “inactive”.
On to `CCCCC(CC)COC(=O)COc1cc(Cl)c(Cl)cc1Cl` (stereo not given), for which the Potency result was “inactive”.
Still for that read-out and setting: the result for `c1ccc2c(c1)CCC2` reads “inactive”; that for `CCCCCCCCCCCCCCCCN`, “inactive”.
On the same count and under the same terms, for `CCOC(=O)[C@H](CCc1ccccc1)N[C@@H](C)C(=O)N(CC(=O)O)C1Cc2ccccc2C1` the value was “inactive”; for `CC(=O)[C@H]1CC[C@H]2[C@@H]3C[C@H](C)C4=CC(=O)CC[C@]4(C)[C@H]3[C@@H](O)C[C@]12C`, “inactive”; for `CCCCCCCCCCCCO`, “inactive”.
The same measure, in the same setting: the result for `CN(C)CCN(Cc1ccsc1)c1ccccn1` reads “inactive”.
Regarding `O=C1OC2(c3ccccc31)c1cc(I)c(O)c(I)c1Oc1c2cc(I)c(O)c1I`, the Potency is 36 µM (active) and inactive.
Same read-out and setting: for `CC(=O)c1ccccc1O` the value was “inactive”; for `CCCC(C)CO` (stereo not given), “inactive”; for `Cc1ccccc1S(N)(=O)=O`, “inactive”.
Regarding `CC(C)(C)CC(C)(C)c1ccc(Nc2ccc(C(C)(C)CC(C)(C)C)cc2)cc1`, the activity, negative = inhibition was -3.03% [at 10.5 µM] (inactive).
Take `OCc1cccc(Oc2ccccc2)c1`: the Potency entry was “inactive”.
For `Nc1ccn([C@H]2CC[C@@H](CO)O2)c(=O)n1`, the Potency result was “inactive”.
On to `COP(=O)(OC)OC(c1ccc(Cl)cc1)P(=O)(OC)OC` (stereo not given), for which the Potency entry was “inactive”.
As for `COc1ccc(C(=O)N2CCN(CC(=O)N3CCOCC3)CC2)cc1`, the Potency result is “inactive”.
As for `O=C(O)c1ccco1`, the Potency result is “inactive”.
Still for that read-out and setting: for `CC(C)(C)NC(=O)[C@H]1CC[C@H]2[C@@H]3CC[C@H]4NC(=O)C=C[C@]4(C)[C@H]3CC[C@]12C` the value was “inactive”; for `Cn1cnc([N+](=O)[O-])c1Sc1ncnc2nc[nH]c12`, “inactive”.

Source of the values: PubChem BioAssay (Tox21).
